# Source: PubChem (several laboratories)
# A selection: hits, their analogues and other compounds. The true share with any hit is near 1.2%.
# Sa ugtP lethal: kills S. aureus RN4220 lacking UgtP. actives 0.54% (n = 330,000). growth inhibition, % (concentration not given with the values). AID 1259309. S. aureus RN4220 ugtP deletion, OD600 growth, 16 h; in the data active = growth inhibition above about 68%;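 also: plate controls were untreated wells for no effect and antibiotic for full effect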
# SSB-PriA inh: blocks PriA binding to SSB C-terminal tail; AlphaScreen SSBct-PriA binding, biotinylated peptide; inhibition, % at 33 µM; actives 0.6% (n = 430,000); AID 1272365; in the data active = inhibition mostly above about 37%, no sharp cut-off; inactive = mostly below about 20%;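 also: plate controls were negative control peptide for no effect and reference peptide for full effect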
# MazEF act: activators of E. coli MazEF toxin-antitoxin RNase; actives 0.32% (n = 350,000); P0AE70; FAM/BHQ RNA-DNA oligo cleavage fluorescence, 5 h; activation, % at 20 µM; in the data active = activation above about 50%
# Target sequence (P0AE70 whole entry, looked up): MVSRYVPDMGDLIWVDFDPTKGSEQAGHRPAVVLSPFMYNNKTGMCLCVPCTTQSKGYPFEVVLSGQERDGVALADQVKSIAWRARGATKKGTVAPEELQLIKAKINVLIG
# BJeLR lethal: kills HRASV12-expressing BJeLR cells. BJeLR (HRASV12) viability, CellTiter-Glo ATP luminescence, 48 h. inhibition, % (test concentration not listed). actives 0.17% (n = 300,000); in the data active = inhibition above about 50%
# RN4220 kill: S. aureus RN4220 growth inhibition. OD600, 16 h. inhibition, % (no concentration beside the values). actives 0.33% (n = 330,000); in the data active = inhibition above about 85%;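 also: plate controls were untreated cells for no effect and reference antibiotic for full effect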
# * marks the source's active call; other numbers are inactive results; . = no result given; + = active, no number; ! = not active in a repeat.
SMILES,Sa ugtP lethal,SSB-PriA inh,MazEF act,BJeLR lethal,RN4220 kill
O=C(Nc1nnc(-c2ccccc2)o1)c1nc2ccccc2s1,98*,-20,-4,6,98*
CC1CN(S(=O)(=O)c2ccc(C(=O)NCCCn3ccnc3)cc2)CC(C)O1 (stereo unspecified),3,-25,-12,71*,-1
COCCn1c(Cc2ccccc2)nnc1SCC(=O)NC(C)C,4,-9,-2,-1,5
O=C(Oc1cc(=O)oc2c1c(=O)n1c3c(cccc23)CC1)c1ccc(F)cc1,.,2,-6,-18,.
CCCCCCCCn1c(NS(=O)(=O)c2ccccc2)c(S(=O)(=O)c2ccc(C)cc2)c2nc3ccccc3nc21,.,33,.,.,.
COc1cnc(-c2ccccn2)nc1Oc1ccccc1,-4,64*,7,4,9
N#Cc1ccccc1S(=O)(=O)N1CCN(C(=O)C2CCCCC2)CC1,2,0,3,.,2
O=C1c2ccccc2C(=O)c2c1ccc(O)c2O,.,-3,-115,.,.
CC(=O)Oc1c(C)cc(Cl)cc1C(=O)Nc1ccc([N+](=O)[O-])cc1Cl,96*,-8,-2,.,98*
NC(=O)c1ccnc2c(O)cccc12,-2,41*,-5,.,-1
CCNS(=O)(=O)c1ccc2c(c1)Cc1cc(S(=O)(=O)NCC)ccc1-2,.,-15,.,.,.
N#CC(C#N)=C1C=C2C=C(N3CCCCC3)CCC2CC1 (stereo unspecified),-7,-14,+,.,3
CN(C)S(=O)(=O)c1ccc(Nc2ccc(-c3ccc4c(c3)OCCO4)nn2)cc1,9,-4,13,11,2
CCOC(=O)C(C)(C)Sc1nc2c(cnn2-c2ccc(Cl)cc2)c(=O)[nH]1,0,-5,-10,-5,2
N#CC(C#N)=c1ccc2c(c1)N1C3=C(CCCC3)CC3CCCCC31N=2 (stereo unspecified),92*,38,11,19,91*
O=S(=O)(N[C@H]1CCN(c2ccccn2)C1)c1ccc(-c2cccc(Cl)c2)cc1,.,19,.,.,.
CCC(CO)Oc1cc(NCc2cc(C)cc(C)c2)c2ncn(C(C)C)c2c1 (stereo unspecified),-11,55*,-1,.,2
O=S(=O)(c1ccc(Cl)cc1)N1CCN(Cc2ccc(O)c3ncccc23)CC1,12,15,-7,-1,-3
CC(=O)NCCc1nc2ccccc2n1Cc1ccc(Cl)cc1,3,-2,-2,4,8
Cc1cc(=O)[nH]c(NN=Cc2ccccn2)n1,4,83*,.,.,5
C=CCNC(=O)C(C#N)c1nc2ccccc2nc1N1CCCCCC1 (stereo unspecified),-11,-2,-12,-3,21
CCn1cc(C(=O)NCc2ccco2)c(=O)c2cc(F)c(N3CCN(C(=O)c4ccco4)CC3)cc21,28,5,5,3,22
Cn1cnc([N+](=O)[O-])c1Sc1ncnc2nc[nH]c12,3,-1,-4,69*,3
O=C(COc1ccccc1Cl)N1CCN(c2ccc([N+](=O)[O-])c(N3CCCCC3)c2)CC1,-24,26,-5,0,-3
Cc1nnc(SCC2=C(C(=O)O)N3C(=O)C(NC(=O)Cn4ncc(Cl)c4C)C3SC2)s1 (stereo unspecified),99*,-11,6,-6,99*
SMILES,Sa ugtP lethal,SSB-PriA inh,MazEF act,BJeLR lethal,RN4220 kill
CC(=NCc1ccco1)c1c(O)n(-c2ccccc2C)c(=O)[nH]c1=O,5,6,0,-8,1
COc1ccc(CCc2cc(OC)c(OC)c(OC)c2)cc1,.,-19,6,.,.
COc1cc(OC)c(C(=O)C=Cc2ccc(OC)c(OC)c2)c(OC)c1,-3,1,2,.,0
COc1cc(CC(CC(=O)O)CC(C)OCc2ccccc2)cc(OC)c1 (stereo unspecified),3,-10,-2,2,5
O=C(COC(=O)c1ccc2c(c1Cl)C(=O)c1ccccc1C2=O)NC1CC1,80,-9,3,0,87*
Cc1cc(C)c(S(=O)(=O)N2CCOC2CNC(=O)C(=O)NCCCn2ccnc2)c(C)c1 (stereo unspecified),7,50*,6,7,3
Cc1ccc(-c2csc(NNC3=NCCCCC3)n2)cc1,.,62*,.,.,.
CCCN1CCCc2cc(CCNS(=O)(=O)c3ccc(CC)s3)ccc21,.,60*,.,.,.
O=C(CN1CC(=O)Oc2ccccc21)OCC(=O)c1cccc(Br)c1,.,77*,11,-19,.
Cc1cc(-c2nnc(NC(=O)C3COc4ccccc4O3)o2)n(C)n1 (stereo unspecified),.,44*,.,.,.
CCCN1CCCc2cc(CCNC(=O)CC)ccc21,.,52,.,.,.
O=C(CCc1ccc(O)cc1)c1c(O)cc(O)cc1O,-16,3,8,-3,1
O=C(CSc1cccc2cccnc12)Nc1ccc2ccccc2c1,.,33,.,.,.
COc1ccc(C=C2c3ccccc3C(=O)c3ccccc32)c(OC)c1,.,.,.,53*,.
CCC(C(=O)N1CCN(c2ccc(-c3ccccn3)nn2)CC1)c1ccccc1 (stereo unspecified),.,80*,.,.,.
c1cncc(CSc2ccc(-c3cccnc3)nn2)c1,4,0,0,-12,7
CNC(=S)N1CCN(c2c(F)cc3c(=O)c(C(=O)O)cn(C4CC4)c3c2OC)CC1C (stereo unspecified),100*,-2,0,-1,100*
Cc1ccc(N2CC(C(=O)NCCn3cccnc3=O)CC2=O)cc1C (stereo unspecified),.,41,.,.,.
COc1cnc(-c2ccccn2)nc1Oc1cc(Cl)cc(Cl)c1,.,63*,.,.,.
O=C1C(Nc2ccc(O)cc2)=CC(=NS(=O)(=O)c2cccs2)c2ccccc21,21,76*,.,.,41
O=S1(=O)N=C(NN=Cc2ccccn2)c2ccccc21,4,82*,.,.,-1
Cc1ccc(S(=O)(=O)N2CCN(C(=O)c3c(C)nn(-c4ccccc4)c3Cl)CC2)cc1,8,-11,-2,-11,-3
N#C/C(=C\c1ccc(-c2nc3ccccc3s2)o1)C(N)=O,-2,0,5,7,5
C#CCSc1nnnn1-c1cccc(Cl)c1,3,-24,0,-5,2
CN(C(=O)c1cccc(Nc2ccc(-c3ccc4c(c3)OCCO4)nn2)c1)C1CCCCC1,99*,14,3,.,88*
SMILES,Sa ugtP lethal,SSB-PriA inh,MazEF act,BJeLR lethal,RN4220 kill
C1=C(c2ccc(-c3ccccc3)cc2)Nc2ncnn2C1c1ccco1 (stereo unspecified),-3,-7,344*,.,7
Cc1ccc(N2CC(CNC(=O)c3ccccc3Cl)OC2=O)cc1 (stereo unspecified),.,-10,.,.,.
COc1cccc(C(=O)Nc2nc(-c3ccccc3)c(-c3ccccc3)o2)c1,16,17,16,-7,40
O=C(NN=Cc1ccc([N+](=O)[O-])o1)c1cn(-c2ccccc2)nc1-c1ccc(F)cc1,98*,7,.,.,71
NC(=S)NN=Cc1nccc2ccccc12,-11,78*,9,.,1
CCOc1ccc(C=C2C(=N)N3OC(C)=CC3=NC2=O)cc1OC,7,.,.,.,5
CCc1ccc2c(c1)/C(=C/C(=O)c1cccs1)C(=O)N2,97*,2,3,-4,97*
CN(Cc1cnc2nc(N)nc(N)c2n1)c1ccc(C(=O)N[C@@H](CCC(=O)O)C(=O)O)cc1,.,12,5,76*,.
C[C@@H](C(=O)Nc1nc(-c2ccccn2)cs1)N1C(=O)C2CCCCC2C1=O (stereo partly specified),-1,81*,-5,4,9
CCCN1CCCc2cc(CCNS(=O)(=O)c3ccc4c(c3)OCCO4)ccc21,.,67*,.,.,.
O=C(N/N=C/c1cccc2cccnc12)c1ccncc1,.,+,.,.,.
Cn1nnn(-c2ccc(NC(=O)c3ccc(Cl)s3)cc2)c1=O,.,-5,.,.,.
